Source: PubChem BioAssay

Test: A549 cell viability effects, profiling panel, calcein-AM fluorescence, 48 h, basal (AID 1162); further: test concentration not given here
Settings: higher = more signal

SMILES	z-score
Cc1ccccc1C(O)C1C=CC2C(=O)NC(=O)C2N1Nc1ccccn1 (centres undefined)	-0.251
CCCCC(=C=CC[C@H](O)c1ccc(OCCO)cc1)CCO	-0.113
CC(c1ccccc1)C(O)C1C=CC2C(=O)N(C)C(=O)C2N1Nc1ccccc1 (centres undefined)	-0.227
C=CCC(OC(C)=O)[C@@H]1[C@@H](N(Cc2ccc(-c3cccc(C(F)(F)F)c3)o2)C(=O)Cc2ccc(OC)cc2)c2cc(OCCCO)ccc2N1C(=O)c1ccc(-c2ccccc2)cc1 (some centres undefined)	0.095
Cc1ccc(S[C@]2(C(=O)NC(C)C)CC(=O)N(Cc3cc(C(F)(F)F)cc(C(F)(F)F)c3)[C@@H]2c2ccc(CO)cc2)cc1	0.15
CCOC(=O)C[C@H]1[C@H](OC(=O)c2cc3ccccc3oc2=O)[C@@H](NC(=O)CC(C)C)c2cc(OCCCO)ccc2N1C(=O)c1ccc2ccccc2n1	-0.326
COc1ccc(CCNC(=O)[C@@]2(c3ccc([N+](=O)[O-])cc3)CC(=O)N(C3CCCCC3)[C@@H]2c2ccc(CO)cc2)cc1	2.41
C[C@@H]1NC(=O)[C@@H](Cc2ccccc2)NC(=O)[C@@]23C(=O)N[C@@H](Cc4ccccc4)C2[C@H](C)[C@@]2(C)O[C@H]2C3/C=C/C/C=C\CNC1=O (some centres undefined)	-0.312
CCC1=C2CN(Cc3ccccc3)[C@@H](C(=O)Cc3ccccc3)C2C=CCC1 (some centres undefined)	0.0398
N#Cc1ccc(NN2C(C(O)c3ccc(Br)cc3)C=CC3C(=O)N(c4ccccc4)C(=O)C32)cc1 (centres undefined)	0.647
OCCCC1=CC(c2ccc(CN3CCCC3)cc2)N(Cc2cc3c(cc2Br)OCO3)CC1 (centres undefined)	-0.8
O=C(O)[C@@H]1C[C@@H]2C(=O)N3CCC[C@H]3C(=O)N2[C@@H]1c1ccc(O)cc1	-0.335
CC(C)[Si]1(C(C)C)OCc2cc(-c3ccc(-c4ccc(Cl)c(Cl)c4)o3)nc(-c3ccccc3)c21	-0.715
COc1ccc([Si](C)(C)[C@@H]2[C@@H](CCO)O[C@]3(C(=O)N(Cc4ccccc4)c4ccc(N5C(=O)c6cccc7cccc5c67)cc43)[C@H]2C)cc1	-0.768
C=C[C@H](C)[C@H](OC(=O)Nc1ccc(SC)cc1)c1ccc(OCCO)cc1	0.0889
CCOC(=O)C[C@H]1[C@H](OC(=O)c2cc3ccccc3oc2=O)[C@@H](NC(=O)c2ccc3ccccc3n2)c2cc(OCCCO)ccc2N1C(=O)Cc1ccc(OC)cc1	0.308
O=C(NCCN1CCOCC1)[C@@H]1c2ccccc2C(=O)N(Cc2ccccc2Cl)[C@H]1c1ccc(CO)cc1	0.53
COC(=O)[C@@]1(Cc2ccc(F)cc2)[C@H]2c3cc(C(=O)N4CCCC4)n(Cc4ccc(C)c(F)c4F)c3C[C@H]2CN1C(=O)c1ccccc1	-0.858
CCCCC(CC)C(O)C1C=CC2C(=O)N(c3ccccc3)C(=O)C2N1Nc1ccccc1F (centres undefined)	0.389
[N-]=[N+]=Nc1ccccc1C[C@]1(C(=O)O)COC(c2ccc(OCCCO)cc2)=N1	-0.118
CC(=O)NCCCC[C@@H]1NC(=O)[C@@H]2C[C@H](C(=O)NCCCCCN)[C@H](c3cccc(OCCO)c3)N2C1=O	1.3
COc1ccc(C#Cc2ccc3c(c2)[C@]2(C(=O)N3)[C@H](c3ccc(OCCO)cc3)N3[C@H](c4ccccc4)[C@H](c4ccccc4)OC(=O)[C@H]3[C@@H]2C(=O)NC[C@H](O)c2ccccc2)cc1	0.357
CC(C)NC(=O)[C@@]1(C)c2ccccc2C(=O)N(Cc2ccc(OC(F)(F)F)cc2)[C@H]1c1ccc(CO)cc1	-0.692
CCCC[C@@H](O)C1=C(COC)C[C@H]2C(=O)N(Cc3ccccc3)C(=O)[C@H]2[C@H]1CO	0.449
